Hit rate of the full screen: of about 190,000 compounds, about 810 (0.43%) were called active. No stated cut-off is given here; in the data, active means inhibition above about 50%; inactive means the rest. The list comes from a sample in which actives are over-represented; it also holds similar structures and randomly drawn compounds.

The target of this assay is Mannose-6-phosphate isomerase (Homo sapiens) (UniProt P34949). The assay is described as follows: MPI enzyme activity inhibition – biochemical, fluorescence intensity, coupled assay, primary screen (AID 1209).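 Further: plate controls were DMSO vehicle for no effect and wells lacking substrate for full effect.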 The conditions noted are these: purified PMI enzyme, at 20 µM, active compounds read high.
Chain of Mannose-6-phosphate isomerase (Homo sapiens) (P34949 whole entry, looked up): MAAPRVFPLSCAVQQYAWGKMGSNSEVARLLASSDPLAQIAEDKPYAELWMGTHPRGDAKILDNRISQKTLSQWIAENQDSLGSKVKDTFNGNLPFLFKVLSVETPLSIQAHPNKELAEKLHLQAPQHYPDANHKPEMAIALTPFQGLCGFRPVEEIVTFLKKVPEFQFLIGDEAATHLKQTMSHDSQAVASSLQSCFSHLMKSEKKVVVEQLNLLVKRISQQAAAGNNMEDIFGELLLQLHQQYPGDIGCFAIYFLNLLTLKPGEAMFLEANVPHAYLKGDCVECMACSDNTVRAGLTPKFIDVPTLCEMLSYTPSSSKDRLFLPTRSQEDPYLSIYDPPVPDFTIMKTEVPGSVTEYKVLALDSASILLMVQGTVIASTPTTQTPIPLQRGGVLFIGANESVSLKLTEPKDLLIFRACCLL
Consider `OCCCNC(=S)Nc1ccc2nccnc2c1`, for which the inhibition was -2.7% (inactive).

For the compound `CCOc1ccc(-c2nnc(-c3ccccc3)o2)cc1`, the inhibition was -0.3% (inactive).

Regarding `CCc1c(C)sc(NC(=O)CSc2nc3c(c(C(F)(F)F)n2)CCc2ccccc2-3)c1C#N`, the inhibition is 0.3% (inactive).

With `COc1ccc2c(c1)CC/C(=C/c1ccco1)C2=O`, the inhibition was 33.2% (inactive).

Regarding `Cc1cccc(NC(=O)c2sc3nc4c(c(-c5cccs5)c3c2N)CN(C)CC4)c1`, the inhibition was -14.8% (inactive).

With `N#Cc1c(NC(=O)Cn2nc(C(F)(F)F)c3c2CCCC3)sc2c1CCC2`, the inhibition was 56.8% (active).

Take `O=C(O)CC1S/C(=N/N=C/c2ccc(-c3ccccc3[N+](=O)[O-])o2)NC1=O` (stereo unspecified): the inhibition is 68.4% (active).

`Cn1c(Cc2ccccc2)nnc1SCC(=O)Nc1cccc(S(=O)(=O)NC2=NCCCCC2)c1`: the inhibition is 5% (inactive).

Regarding `CCn1c(SCC(=O)N/N=C/c2ccc(OC)c(OC)c2)nc2ccccc21`, the inhibition is 8.4% (inactive).

Regarding `O=C(COC(=O)/C=C/c1ccc(S(=O)(=O)N2CCOCC2)cc1)NCc1ccc(F)cc1`, the inhibition was 9.2% (inactive).

On to `O=C(CCNc1ccccc1)c1cccc([N+](=O)[O-])c1`, for which the inhibition is 56.8% (active).

As to `C=CCn1c(NCCOC)nc2c1c(=O)n(C)c(=O)n2C`, the inhibition was -2.8% (inactive).

`Cc1cccc(C=Nc2ccc3c4c(cccc24)CC3)c1O`: the inhibition is 44.8% (inactive).

For the compound `COc1cccc(CNCCN2CCOCC2)c1OC`, the inhibition was 0.5% (inactive).

Turning to `CCOC(=O)NC(=O)COC(=O)CNC(=O)c1cccc(OC)c1`, the inhibition was -0.3% (inactive).

Consider `CCOC(=O)c1sc(NC(=O)CSc2nnc(Cc3ccccc3)o2)c(C(=O)OCC)c1C`, for which the inhibition was 4.9% (inactive).

`Cc1cc(N2CCOCC2)ccc1/C=C1/SC(=O)NC1=O`: the inhibition is -13.8% (inactive).

On to `O=c1c2c([nH]c3ccc(Br)cc13)CCCC2`, for which the inhibition is -15.1% (inactive).

Regarding `CCOc1ccccc1C1CC(=O)NC(SCC(=O)Nc2nccs2)=C1C#N` (stereo unspecified), the inhibition is -8.2% (inactive).

On to `CSc1nc(=NC(C)=O)ss1`, for which the inhibition was 54.4% (active).

Regarding `O=C(Cc1ccc(Nc2nc(=S)[nH]c3ccccc23)cc1)NC1CCCCC1`, the inhibition is -5.3% (inactive).

For `COc1ccc(NC(=O)C2(c3ccccc3)CCCC2)cc1`, the inhibition is 18.9% (inactive).

With `O=c1[nH]c(=S)[nH]c2[nH]c(=S)[nH]c12`, the inhibition was 67.9% (active).

With `C/C(CC(=O)N1CCN(C=O)CC1)=N\NC(=O)c1cc2ccccc2cc1O`, the inhibition is 84.9% (active).

Regarding `O=C(C1CCN(S(=O)(=O)c2cccc3cccnc23)CC1)N1CCN(c2ccccc2)CC1`, the inhibition was 13.6% (inactive).

With `N#Cc1c(NCCCO)nc(-c2ccccc2)c2c1CCCC2`, the inhibition was 13.8% (inactive).

Take `CN(CCO)c1cc(N2CCCCC2)c2nonc2c1[N+](=O)[O-]`: the inhibition is -0.9% (inactive).

Turning to `O=C(Nc1nc(-c2ccc(Oc3ccccc3)cc2)cs1)C1=COCCO1`, the inhibition was 19.1% (inactive).

On to `CN1C(=S)SC(N(O)C(=O)Nc2cccc3ccccc23)C1(C)C` (stereo unspecified), for which the inhibition is 37.9% (inactive).

As to `Cc1ccc(-c2cc(-c3ccccc3)nc(Cl)n2)cc1`, the inhibition was 16.6% (inactive).

Consider `CN1CCc2cccc3c2[C@@H]1Cc1ccc(O)c(O)c1-3`, for which the inhibition was 64.3% (active).

Source of the values: PubChem BioAssay AID1209 (Sanford-Burnham Center for Chemical Genomics, 2008).
